# Several values for one entry are separate records, joined by “and”; a condition that tells them apart may be missing. Identical values can stand only once. Results filed as inconclusive are left out. Where a call stands in place of a potency, no number is given. A number with no mark means an inactive call. Activity calls are given as the source filed them. Calls come from the whole dose curve.
# Assay: p53 small molecule agonists, cell-based qHTS assay with rat liver microsomes: qHTS cell viability counter screen (AID 1963580); note: nearly all actives have a fitted effect of over 45% in size
# Details: p53RE-bla HCT-116 + rat microsomes, ATP viability, 16 h; series mostly up to 66 µM
# Source text: National Center for Advancing Translational Sciences [NCATS]
# Division of Preclinical Innovation [DPI]
# U.S. Environmental Protection Agency [EPA]
# National Institutes of Environmental Health Sciences [NIEHS]
# National Toxicology Program [NTP]
# U.S. Food and Drug Administration [FDA]
# p53, a tumor suppressor protein, is activated following cellular insult, including DNA damage and other cellular stresses. The activation of p53 regulates cell fate by inducing DNA repair, cell cycle arrest, apoptosis, or cellular senescence. The activation of p53, therefore, is a good indicator of DNA damage and other cellular stresses. The CellSensor p53RE-bla HCT-116 cell line contains a stably integrated beta-lactamase reporter gene under control of the p53 response elements. The activation of the reporter gene under culture conditions can be detected by fluorescence intensity. This cell line was used to screen the Tox21 10K compound library in the condition of presence of rat liver microsomes and to identify agonists that activate the p53 signaling pathway after in vitro metabolic activation (Ooka et al., Archive of Toxicology 96:1975-1987, 2022). The cytotoxicity of the Tox21 compound library against the p53 RE-bla HCT-116 cell line was tested in parallel by measuring the intra cellular ATP content in the same wells.
# Tox21 Assay Protocol Summary:
# The p53RE-bla cells were dispensed at 4,000cells/3ul/well in 1536-well black-clear bottom plates. After the assay plates were incubated at 37 C, 5% CO2 incubator for 5 hours, 23 nL of compounds dissolved in DMSO, positive controls or DMSO only was transferred to the assay plate. Following compound addition, 3 uL of rat liver microsomes (Molecular Toxicology, Boone, NC) at final concentration of 0.5 mg/mL and 1uL of B-Nicotinamide adenine dinucleotide 2'-phosphate (NADPH) at final concentration of 0.5 mg/mL were transferred to the assay plate. The plates were incubated at 37 C for 16 hours. 1 uL of LiveBLAzer detection mixture was added to each well and the plates were incubated at room temperature in the dark for 2 h. Fluorescence intensity at 460 and 530 nm emission and 405 nm excitation were measured by an Envision plate reader. For cell viability readout that measures cytotoxicity, 4 ul/well of CellTiter-Glo reagent was added into the assay plates using a Flying Reagent Dispenser. After 30 min incubation at room temperature, the luminescence intensity in the plates was measured using a ViewLux plate reader.
# Potency is the fitted concentration of half-maximal effect.
SMILES,Potency,"activity change, negative = cytotoxicity"
CCCCc1ccc2cccc(S(=O)(=O)O)c2c1,inactive,–
O=C(CCN1CCN(CCO)CC1)N1c2ccccc2Sc2ccc(C(F)(F)F)cc21,inactive,–
CC#N,inactive,–
CNC(=O)[C@H]1O[C@@H](n2cnc3c(NCc4cc(Cl)ccc4OCc4cc(C)no4)ncnc32)[C@H](O)[C@@H]1N,inactive,–
O=C1CC2(CCCC2)CC(=O)N1CCCCN1CCN(c2ncccn2)CC1,inactive,–
O=C(O)CCCCCC(=O)O,inactive,–
O=C(O)c1cc(=O)[nH]c(=O)[nH]1,inactive,–
O=c1[nH]c2ccc(Cl)cc2o1,inactive,–
CC(C)(C)c1cc(C(C)(C)C)c(O)c(C(C)(C)C)c1,inactive,–
O=C(O)c1cccnc1C(=O)O,inactive,–
O=C1CCN(c2ccccc2)N1,inactive,–
Nc1cc(C(Cl)=C(Cl)Cl)c(S(N)(=O)=O)cc1S(N)(=O)=O,inactive,–
NCCc1ccc(O)c(O)c1,inactive,–
CC(C)(C)C(=O)C1C(=O)c2ccccc2C1=O,inactive,–
CC(C)CC(O)CC(C)C,inactive,–
CC1(C)C(C=C(Cl)Cl)C1C(=O)OCc1cccc(Oc2ccccc2)c1 (stereo not given),inactive,–
NS(=O)(=O)c1ccc(NC(=O)CCC(=O)O)cc1,inactive,–
c1ccc2c(c1)ccc1ncccc12,inactive,–
NC[C@H]1O[C@H](O[C@H]2[C@H](O)[C@@H](O[C@H]3O[C@H](CO)[C@@H](O)[C@H](N)[C@H]3O)[C@H](N)C[C@@H]2N)[C@H](N)[C@@H](O)[C@@H]1O,–,3.53% [at 13.5 µM]
CCCOCCOCCO,inactive,–

SMILES,Potency,"activity change, negative = cytotoxicity"
CC(C)=CCCC(C)CCOC(=O)C(C)C (stereo not given),inactive,–
O=C(O)CNc1ccccc1,inactive,–
Cc1cncc(C)c1,inactive,–
O=C1Nc2ccccc2C1=O,inactive,–
CN(C)C(=S)SC(=S)N(C)C,16.6 µM (active) and 5.76 µM (active),–
O=C[O][Al]([O]C=O)[O]C=O,inactive,–
CC1(C)O[C@@H]2C[C@H]3[C@@H]4C[C@H](F)C5=CC(=O)C=C[C@]5(C)[C@@]4(F)[C@@H](O)C[C@]3(C)[C@]2(C(=O)CO)O1,inactive,–
CCOC(OCC)C(=O)c1ccccc1,inactive,–
CCOC(=O)C(C)Oc1ccc(Oc2cnc3cc(Cl)ccc3n2)cc1 (stereo not given),inactive,–
Cc1ccc(C)o1,inactive,–
CC1CCCC(=O)C1=O (stereo not given),inactive,–
CCN(CC)CC(=O)OCC(=O)[C@@]1(O)CC[C@H]2[C@@H]3CCC4=CC(=O)CC[C@]4(C)[C@H]3[C@@H](O)C[C@@]21C,inactive,–
O=C(O)/C=C/c1ccc(Cn2ccnc2)cc1,inactive,–
Cc1cc(C)c(S(=O)(=O)O)cc1N=Nc1cc(S(=O)(=O)O)c2ccccc2c1O,inactive,–
OCCN1CCNCC1,inactive,–
CCC(C(=O)NC(N)=O)c1ccccc1 (stereo not given),inactive,–
C=Cc1ccccn1,inactive,–
O=S(=O)(O)c1cccc2ccccc12,inactive,–
CCc1occc(=O)c1O,inactive,–
COC(c1ccccc1)(c1ccccc1)[C@H](Oc1nc(C)cc(C)n1)C(=O)O,inactive,–

# Source: PubChem BioAssay (Tox21)
